The results in this text go back to PubChem BioAssay AID618 (Sanford-Burnham Center for Chemical Genomics, 2007).

Each structure is given as a SMILES string. Screen size: about 87,000 compounds; about 540 (0.62%) were called active. No rule for the calls is given here. This excerpt belongs to a sample that is enriched for actives. Measured potencies and affinities stand elsewhere.

The nature of the assay: MT1-MMP gene expression reporter suppression – cell-based, luciferase reporter, luminescence (AID 618).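 Also: actives suppress MT1-MMP promoter-driven transcription so potencies describe inhibitors.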 The note with it: MT1-MMP promoter luciferase reporter cells.
For `Cc1nc(-c2ccccc2)cs1`, the call was inactive.
Next, `c1ccc(N2CCN(c3nc4cc5c(cc4s3)OCCO5)CC2)cc1`: “inactive”; `O=C(CCSCCc1ccccn1)Nc1ccc(Br)cn1`: “inactive”; `O=C(NCc1cccs1)c1cc(-c2cccc(Cl)c2)on1`: “inactive”.
Next, `c1ccc2c(c1)CCN(c1nc3cc4c(cc3s1)OCO4)C2`: “inactive”; `O=C(O)c1cnn(-c2ccccc2)c1-n1cccc1`: “inactive”; `O=C(NC1=NCCS1)C1COc2ccccc2O1` (centres undefined): “active”.
Next, `Nc1nonc1N1CCCCC1`: “inactive”; `CCCCCSc1nc2c(cnn2-c2ccccc2)c(=O)[nH]1`: “inactive”; `CCNS(=O)(=O)c1ccc(NC(=O)Cc2ccc(F)cc2)cc1`: “inactive”.
Regarding `Cc1ccccc1OCC(=O)Nn1c(COc2ccccc2)nc2ccccc2c1=O`, the outcome was inactive.
In the case of `CC1=[N+]([O-])C(N2CCOCC2)C(O)(c2ccccc2)C1` (centres undefined), the call was inactive.
The value for `COC(=O)C(Cc1cnc(Cl)s1)(C(=O)OC)c1ccc([N+](=O)[O-])cc1` was “inactive”.
As to `COc1ccc(-c2cn3c(n2)CCC3)cc1`, the result was inactive.
Next, `CCc1nnc(NC(=O)c2cc3c(s2)CCCCC3)s1`: “inactive”.
The value for `C=CCOC(=O)C1=C(C)NC(=O)NC1c1cn(-c2ccccc2)nc1-c1cccs1` (centres undefined) was “inactive”; that for `COc1ccc(Nc2cc(C)nc(-n3nc(C)cc3C)n2)cc1` was “active”.
For the compound `CCOc1cc(/C=N/n2cnnc2)c(Br)cc1O`, the outcome was active.
For the compound `CSc1nnc(-c2ccc(S(=O)(=O)N3CCOCC3)cc2)n1CC1CCCO1` (centres undefined), the compound was classed as inactive.
As to `COC(=O)C1=C(C)NC(C)=C(C(=O)OC)C1c1ccc2ccccc2n1`, the result was inactive.
Next, `O=C1CN(C(=O)c2ccccc2)c2ccccc2N1`: “inactive”; `c1ccc(-c2cn3c4c(sc3n2)CCCC4)cc1`: “active”.
Take `COc1ccc(CCNC(=O)N2CCOCC2)cc1`: the call was inactive.
Next, `COc1cc(C2C(C#N)=C(N)Oc3cc(O)ccc32)cc2c1OCO2` (centres undefined): “inactive”.
On to `CC(C)CNC(=O)c1ccccc1NC(=O)c1ccccc1N(C)S(C)(=O)=O`, for which the result was inactive.
The value for `Cc1csc(NC(=O)c2cc3c(s2)CCCCC3)n1` was “inactive”; that for `CCOc1cc(N2CCOCC2)c(OCC)cc1NC(=O)CCS(=O)(=O)c1ccc(Cl)cc1` was “inactive”.
`COc1cccc(Cn2c(NCc3ccccn3)nc3c2c(=O)n(C)c(=O)n3C)c1`: the compound was called inactive.
Consider `CCC(=O)c1ccc(OCC(O)CN2CCN(C(c3ccccc3)c3ccccc3)CC2)cc1` (centres undefined), for which the call was inactive.
The value for `Cc1ccc2nc(NC(=O)c3cccs3)sc2c1` was “active”; that for `CC(=O)c1ccc(Oc2cc(C)nc(-n3nc(C)cc3C)n2)cc1` was “active”.
Next, `c1ccc(-n2nnnc2SCc2ccccn2)cc1`: “inactive”; `O=c1cc(N2CCOCC2)[nH]c(=O)n1-c1ccc(Cl)cc1`: “inactive”; `CCOC(=O)C(C)Oc1cccc2c(=O)n(CC(=O)N3CCc4ccccc43)ccc12` (centres undefined): “inactive”.
As for `Cc1ccc2nc(-c3cccc(S(=O)(=O)N(C)C)c3)cn2c1`, the compound was called inactive.
Next, `Cc1cc(=O)oc2cc(OCC(=O)Nc3nnc(C(C)C)s3)ccc12`: “inactive”; `O=C(Nc1nc(-c2ccccn2)cs1)C1COc2ccccc2O1` (centres undefined): “inactive”; `Cc1cccc(CS(=O)(=O)Cc2ccc(C(=O)O)o2)c1`: “inactive”.
Next, `Cc1nn(C)c(C)c1S(=O)(=O)N1CCC(C(=O)NCC2COc3ccccc3O2)CC1` (centres undefined): “inactive”; `CC(=O)Nc1ccccc1OCC(=O)c1cc(C)n(Cc2cccs2)c1C`: “inactive”.
Next, `Cc1ccc2oc(-c3ccc(NC(=O)CC(C)C)cc3)nc2c1`: “inactive”; `O=C(Nc1ccc2c(c1)OCO2)C1CCCCN1S(=O)(=O)c1ccccc1` (centres undefined): “inactive”.
Consider `CCOc1ccc(OCc2cccc(C(=O)O)c2)cc1`, for which the result was active.
The value for `CC1CC(C)CN(c2oc(-c3ccco3)nc2C#N)C1` (centres undefined) was “inactive”.
Next, `CCN(CCNC(=O)CC1Oc2ccccc2NC1=O)c1ccccc1` (centres undefined): “inactive”.
Regarding `Cc1cc(NC(=O)c2ccc3c(c2)OCCO3)no1`, the result was active.
The value for `Cc1c(C(=O)OC2CCC(C)CC2)[nH]c2c1C(=O)CCC2` (centres undefined) was “inactive”; that for `COc1ccccc1NC(=O)CSc1nnnn1-c1ccc(C)cc1` was “inactive”.
As for `CC(C)Nc1ncnc2c1cnn2-c1ccccc1`, the result was inactive.
Take `CN(C)CCNC(=O)c1coc(=O)c(Br)c1`: the compound was called inactive.
The value for `CCOC(=O)c1cnc(-c2cccc(OC)c2)[nH]c1=O` was “inactive”; that for `O=c1[nH]c(Nc2nc3ccccc3o2)nc2c1CCCC2` was “inactive”.
The value for `CC(CN1CCOCC1)C(=O)c1ccccc1` (centres undefined) was “inactive”.
Next, `CC(C)NC(=O)c1ccccc1NC(=O)CN(c1ccc2c(c1)OCO2)S(C)(=O)=O`: “inactive”.
Regarding `Cc1cc(NC(=O)CSc2nc(C(C)C)nc3sc4c(c23)CCCC4)no1`, the compound was called inactive.
With `Nc1nc(-c2nc3ccccc3[nH]2)cs1`, the compound was classed as inactive.
Take `CCC(C)NC(=O)c1cc2cc3ccc(OC)cc3nc2s1` (centres undefined): the result was inactive.
For `c1cc2c(cc1C1CCCCC1)c1c3n2CCCNC3CCC1` (centres undefined), the result was active.
`Cc1oc(-c2ccccc2)cc1C(N)=O`: the compound was classed as inactive.
Take `CCCCOC(=O)C(C)Nc1n[nH]c(=S)[nH]c1=O` (centres undefined): the compound was classed as inactive.
On to `c1ccc2[nH]c(-c3ccnc4ccccc34)nc2c1`, for which the call was inactive.
Next, `O=S(=O)(c1ccc(Oc2ccc(S(=O)(=O)N3CCOCC3)cc2)cc1)N1CCOCC1`: “inactive”; `CC(=O)N(c1ccc(Cl)cc1)c1c[nH]c2ccccc12`: “inactive”.
Next, `COc1cc(OC)cc(C(=O)Nn2c(C)nc3ccccc3c2=O)c1`: “inactive”.
In the case of `CSc1ccc2c(c1)N(CCC1CCCCN1C)c1ccccc1S2` (centres undefined), the compound was called active.
`O=C1CCC(=O)N1CCCCCc1nc(-c2ccccc2)no1`: the result was inactive.
Regarding `O=C(NCc1ccncc1)Nc1ccc(Cl)cc1Cl`, the call was inactive.
In the case of `COc1cc(C(=O)Nc2nc3ccccc3[nH]2)cc(OC)c1OC`, the compound was called inactive.
Next, `OCCNc1nc(Nc2ccccc2)nc2ccccc12`: “inactive”.
Regarding `CCN(CC)CCCNC(=O)c1cc(-c2ccc(Cl)cc2)on1`, the compound was called inactive.
For `Cc1cccc(-c2c3c(=O)n(C)c(=O)n(C)c3c3c(C)cc(C)nn23)c1`, the outcome was inactive.
Next, `C/C(=N/NC(=O)c1cc(C(C)C)[nH]n1)c1cccs1`: “inactive”; `COc1ccc(NC(=O)C(CC(C)C)NC(=O)c2ccccc2C)cn1` (centres undefined): “inactive”; `CCN(Cc1ccccc1)C(c1cc2cc(C)ccc2[nH]c1=O)c1nnnn1CCOC` (centres undefined): “inactive”.
Next, `CCOC(=O)CNC(=O)c1sc2nc(C)cc(C)c2c1N`: “inactive”.
The value for `Cc1cccc(NC(=O)c2cnc3ccccn3c2=O)c1` was “inactive”.
On to `CCN(CC)C(=O)C1CCCN(Cc2cccc(F)c2)C1` (centres undefined), for which the result was inactive.
As for `O=C(NCc1ccccc1)C(c1cccnc1)N(Cc1ccco1)C(=O)c1ccccn1` (centres undefined), the compound was classed as inactive.
The value for `Cc1nnc(SCCn2c(N3CCN(C)CC3)nc3c2c(=O)[nH]c(=O)n3C)s1` was “inactive”; that for `CCOC(=O)c1cnc(C(C)(C)C)[nH]c1=O` was “inactive”; that for `COc1ccc(-c2nc3c(n2O)CCCC3=O)cc1OC` was “inactive”.
As for `O=C(C1CCCN(S(=O)(=O)c2cnc[nH]2)C1)N1CC(=O)N(CCc2ccccc2)C(=O)C1` (centres undefined), the compound was classed as inactive.
For the compound `Cc1ccc(-c2cc(=O)[nH][nH]2)c(C)c1`, the call was inactive.
For the compound `COc1ccc(NC(=O)NCCCN2CCc3ccccc3C2)cc1`, the call was inactive.
As for `Cc1ccc(C)c2[nH]c(=O)c(CCNC(=O)C(C)(C)C)cc12`, the call was inactive.
For the compound `COCCOC(=O)c1[nH]c2c(c1C)C(=O)CC(c1cc(OC)ccc1OC)C2` (centres undefined), the call was inactive.
Next, `O=C(c1cccs1)N1CCN(S(=O)(=O)N2CCCCC2)CC1`: “inactive”; `COc1cccc(N2CCN(c3ncnc4c3[nH]c3ccc(F)cc34)CC2C)c1` (centres undefined): “active”.
Next, `c1c2c(cc3sc(N4CCCCC4)nc13)OCO2`: “active”.
As for `COc1ccc(S(=O)(=O)Cc2ccc(C(=O)N3CCN(c4ncccn4)CC3)o2)cc1`, the call was inactive.
The value for `COc1ccc(-c2nc(-c3ccc(Br)cc3)no2)c(OC)c1` was “inactive”.
As for `CC1=CC(C)(C)Nc2ccc(OC(=O)c3ccco3)cc21`, the call was active.
In the case of `CCCOc1ccc2ccccc2c1/C=N/n1c(C)nnc1-n1nc(C)cc1C`, the result was active.
For the compound `COC(=O)c1ccccc1NC(=O)c1ccc(-c2cccc(Cl)c2)o1`, the compound was called inactive.
Turning to `O=C(Nc1nc2ccccc2[nH]1)c1ccc(F)cc1`, the compound was classed as active.
The value for `O=C(Cn1cnc2c(nnn2Cc2ccc(F)cc2)c1=O)OCc1ccccc1` was “inactive”; that for `CC(=O)Nc1ccc(-c2nnn(CC(=O)c3ccccc3)n2)cc1Cl` was “inactive”; that for `Cc1oc(C)c(C(=O)Nc2ccc(CC(=O)O)cc2)c1C(=O)Nc1ccc(CC(=O)O)cc1` was “inactive”.
The value for `N#CC1=C(N)Oc2cc3ccccc3cc2C1c1cccnc1` (centres undefined) was “inactive”.
The value for `CCc1ccc2oc(-c3cccc(NC(=O)c4cccnc4)c3)nc2c1` was “inactive”; that for `CCC1=C2CC[C@H]3C(=O)N(CC(=O)OC)C(=O)[C@H]3[C@H]2[C@@]2(Cc3ccccc3)C(=NCCc3c[nH]c4ccccc34)OC(=O)N2C1=O` was “inactive”.
Turning to `O=C(CN1CCCCC1)N1c2ccccc2CCc2ccccc21`, the call was inactive.
`Nc1ccc2oc(-c3ccccc3Cl)nc2c1`: the result was active.
The value for `O=C(Oc1ccc2ccccc2c1)c1ccccc1` was “inactive”.
Next, `O=S(=O)(Nc1cccc2c1ccc1cccn12)c1cccs1`: “inactive”; `CN(C)CCCNC(=O)c1ccc(-c2ccccc2)cc1`: “inactive”; `Cc1cc2ccccc2c(=O)n1CC(=O)Nc1ccc2c(c1)OCCO2`: “inactive”.
The value for `Cc1ccsc1C(=O)OCC(=O)c1cc(C)n(CC2CCCO2)c1C` (centres undefined) was “active”.
For `CSCCC1C(=O)OC2(C)CC(C)(C)NC(=S)N12` (centres undefined), the compound was called inactive.
As for `O=C(c1ccc(F)cc1)C(CN1CCOCC1)c1ccccc1` (centres undefined), the compound was called active.
With `CCCn1c(N)c(C(=O)CSc2nc(C)cs2)c(=O)[nH]c1=O`, the outcome was inactive.
Consider `Cc1ccc(NC2=NCCC2)cc1Cl`, for which the outcome was inactive.
Consider `COc1ccc(/C=N/n2c(N)nc3ccccc32)cc1OC`, for which the call was inactive.
Next, `CCC(C)NS(=O)(=O)c1ccc(NC(=O)c2c(-c3ccccc3)noc2C)cc1` (centres undefined): “inactive”; `COc1ccc(C(=O)c2ccccc2)c(O)c1`: “inactive”.
The value for `Cc1ccc(C(=O)/C=C/Nc2cccc(O)c2)cc1` was “active”; that for `c1ccc(-c2nnc(-c3cccc(-c4nnc(-c5ccccc5)o4)c3)o2)cc1` was “inactive”.
For `CCOC(=O)c1c(NC(=O)CN(C)C)sc(C(=O)N(CC)CC)c1C`, the outcome was inactive.
Next, `Cc1c(C(=O)OC2CCCCC2)[nH]c2c1C(=O)CC(C)(C)C2`: “inactive”.
